In PubChem BioAssay AID1053117 (Broad Institute, 2014):
Entries with a potency or affinity are not part of this list. Values without a mark were called inactive.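 How the source made its calls: active means compounds lowering cell ATP signal with a fitted half-effect dose at most twice the top valid dose; inconclusive means flat curve with 30 to 70% signal loss, or bad fit; inactive means wrong direction, flat within 30%, or weaker than limit.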

Test: viability loss in HEK293 kidney cells – cell-based, cherry-picks, set 5, cytotoxicity control, dose response (AID 1053117);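 further: more negative means greater loss of ATP signal and more cytotoxicity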
Details: HEK293T viability, CellTiter-Glo ATP luminescence, 72 h; series mostly up to 26 µM; activity change, negative = cytotoxicity: at the top concentration

Going from `CCc1nc2c(OCCc3cccc(OC)c3)cccn2c1N(C)C(=O)c1ccc(C)cc1` to `COc1ccc(CCNC(=O)C2CCN(Cc3nc(-c4ccccc4F)oc3C)CC2)cc1OC`, the “activity change, negative = cytotoxicity” value rises from -22.9% to 3.94%.

Going from `CCCc1cc(C(=O)OC)c(NC(=O)CCC(=O)O)s1` to `CCOc1ccccc1NC(=O)c1c(NC(=O)CCC(=O)O)sc2c1CCCCC2`, the “activity change, negative = cytotoxicity” value falls from -10.7% to -13.1%.

Going from `CO[C@@H]1CN(C)C(=O)c2ccc(NC(=O)c3ccc(-c4ccccc4)cc3)cc2OC[C@@H](C)NC[C@@H]1C` to `C[C@H](CO)N1C[C@H](C)[C@@H](CN(C)Cc2ccc(-c3ccccc3)cc2)Oc2ccc(NC(=O)C3CCCCC3)cc2C1=O`, the “activity change, negative = cytotoxicity” value rises from -18.6% to -16.4%.

First: C[C@H](CO)N1C[C@H](C)[C@H](CN(C)C)Oc2cc(C#C[C@@H](C)O)ccc2S1(=O)=O
Second: C[C@@H](O)C#Cc1ccc2c(c1)O[C@@H](CN(C)C)[C@@H](C)CN([C@@H](C)CO)S2(=O)=O
The “activity change, negative = cytotoxicity” value of the first is higher: -0.273% for the first, -7.13% for the second.

First: CCCCOc1ccc(C(C)NC(=O)C2CCCN(S(=O)(=O)CCC)C2)cc1 (centres undefined)
Second: CC(C)NC(=O)N(C)C[C@H]1Oc2ccc(NC(=O)CCN3CCOCC3)cc2C(=O)N([C@H](C)CO)C[C@@H]1C
The “activity change, negative = cytotoxicity” value of the first is higher: 1.02% for the first, -4.33% for the second.

First: O=C(C[C@@H]1C[C@@H]2c3cc(NC(=O)c4ccc5c(c4)OCO5)ccc3O[C@@H]2[C@@H](CO)O1)NCc1ccc(Oc2ccccc2)cc1
Second: COCC(=O)Nc1ccc2c(c1)C(=O)N(C)[C@H]1CC[C@@H](CC(=O)NCc3ccccc3Cl)O[C@H]1CO2
The “activity change, negative = cytotoxicity” value of the first is lower: -12.6% for the first, 0.812% for the second.

First: CCc1ccc(NC(=O)CSc2nnc(-c3ccco3)o2)cc1
Second: Cc1cccc(NC(=O)Nc2ccc(S(=O)(=O)Nc3onc(C)c3C)cc2)c1
The “activity change, negative = cytotoxicity” value of the first is higher: -13.1% for the first, -17.1% for the second.

First: CC(C)(C)[S@](=O)N1Cc2cc(C(=O)NCc3ccccc3F)nc(-c3cccc(-c4cncnc4)c3)c2[C@@H]1CCO
Second: C[C@@H]1CN([C@H](C)CO)C(=O)c2cc(-c3ccccc3)cnc2O[C@@H]1CN(C)C(=O)c1cccc(F)c1
The “activity change, negative = cytotoxicity” value of the first is higher: 0.126% for the first, -13.5% for the second.

First: O=C(Nc1ccccc1F)N1C[C@H]2[C@@H](c3ccccc31)[C@@H](CO)N2C(=O)C1CC1
Second: O=C(c1cccnc1)N1C[C@H]2[C@@H](c3ccccc31)[C@@H](CO)N2CC1CCCC1
The “activity change, negative = cytotoxicity” value of the first is higher: -7.36% for the first, -16% for the second.

Compared with `C[C@@H]1CN([C@H](C)CO)C(=O)c2cc(NC(=O)CCCN(C)C)ccc2O[C@H]1CN(C)Cc1ccc(-c2ccccc2)cc1`, `C[C@H](CO)N1C[C@H](C)[C@@H](CN(C)Cc2ccccc2)Oc2ncc(-c3ccccc3)cc2C1=O` is lower in “activity change, negative = cytotoxicity” value: -10.5% for the first, -17.1% for the second.

Compared with `COc1ccc(-c2oc3ncnc(NCCCN4CCOCC4)c3c2-c2ccc(OC)cc2)cc1`, `CCOC(=O)c1cnc(SCc2nc(N)nc(Nc3ccc(OC)cc3)n2)nc1N` is lower in “activity change, negative = cytotoxicity” value: -10.4% for the first, -16.9% for the second.

Compared with `C[C@H](O)C#Cc1ccc2c(c1)O[C@H](CN(C)C)[C@H](C)CN([C@@H](C)CO)S2(=O)=O`, `COC(=O)C[C@H]1CC[C@H]2[C@H](COc3ccc(NC(=O)Cc4cccs4)cc3C(=O)N2C)O1` is lower in “activity change, negative = cytotoxicity” value: -0.553% for the first, -8.78% for the second.

For `Fc1cnc(N2CCN(c3ccccc3)CC2)nc1N1CCN(c2ccccc2)CC1`, the “activity change, negative = cytotoxicity” value was -16.1%.

Going from `O=C(Nc1ccccc1F)N1C[C@@H]2[C@H](c3ccccc31)[C@H](CO)N2C(=O)C1CCOCC1` to `O=C(Nc1ccccc1F)N1C[C@@H]2[C@H](c3ccccc31)[C@H](CO)N2C(=O)C1CC1`, the “activity change, negative = cytotoxicity” value falls from -4.17% [at 23.5 µM] to -4.96% [at 23.5 µM].

Going from `CN1c2ccc(-c3ccccc3)cc2[C@@H]2[C@@H](CCN2C(=O)CN2CCOCC2)[C@H]1CO` to `Cc1ccc(S(=O)(=O)N2CC[C@@H]3[C@H]2c2cc(-c4cccc(C(=O)N(C)C)c4)ccc2N[C@@H]3CO)cc1`, the “activity change, negative = cytotoxicity” value falls from -9.36% [at 23.5 µM] to -11.6% [at 23.5 µM].

Going from `COCC(=O)Nc1ccc2c(c1)C(=O)N(C)[C@H]1CC[C@H](CC(=O)NCc3ccccc3Cl)O[C@@H]1CO2` to `COCC(=O)Nc1ccc2c(c1)C(=O)N(C)[C@@H]1CC[C@@H](CC(=O)NCc3ccccc3Cl)O[C@@H]1CO2`, the “activity change, negative = cytotoxicity” value rises from -13.8% [at 23.5 µM] to -7.18% [at 23.5 µM].

First: C[C@H]1CN([C@@H](C)CO)C(=O)c2cccc(NC(=O)Nc3ccc(C(F)(F)F)cc3)c2O[C@H]1CN(C)C(=O)Nc1cccc2ccccc12
Second: COC(=O)C[C@@H]1CC[C@@H]2[C@H](COc3ccc(NC(=O)Cc4cccs4)cc3C(=O)N2C)O1
The “activity change, negative = cytotoxicity” value of the first is lower: -18.4% [at 23.5 µM] for the first, -11.8% [at 23.5 µM] for the second.

With `CC(C)C(=O)Nc1ccc2c(c1)C(=O)N(C)[C@@H]1CC[C@H](CC(=O)O)O[C@@H]1CO2` the “activity change, negative = cytotoxicity” value was -14.7% [at 23.5 µM].
